Data as given in publication PMC13494018.
Values without a mark were called inactive. No rule for the calls is given here.

B1: design_615_ab801fab-270b-4f6a-b2b5-83c165df418c_1503_dldesign_0_cycle1_af2pred (protein)
chain: AAALAAAQAAAGATALETLEVASKAAKAGSPEVAAEANKLAQQATQLAQQAAQGDLATAKAQLAAIQKLLAQAKELLKK
B2: design_615_ab801fab-270b-4f6a-b2b5-83c165df418c_1064_dldesign_0_cycle1_af2pred (protein)
chain: AREQAQQALDFALANAQLIAQRRGEAGKRLAELVQKALEADEEEALKYLEEAIRLAEELAKDPAVAALARAAILALREARRLLE
B3: design_615_ab801fab-270b-4f6a-b2b5-83c165df418c_1818_dldesign_0_cycle1_af2pred (protein)
chain: DPRAAASQALAAATADALLARLGELAGADVADRLRALLAGDAASKAEAARLARALAEEWRARNPAAAAALYGIAVLAESLAA
B4: design_615_ab801fab-270b-4f6a-b2b5-83c165df418c_1097_dldesign_0_cycle1_af2pred (protein)
chain: SEAMKTAGAKILTATAASLERQLAEARANPGELRPRAAALAQLAAQLAESAKAIGDEETAARLAAISAEAAALAA
B5: design_616_e8336982-fa4d-4d7c-b06f-9007953e1994_173_dldesign_0_cycle1_af2pred (protein)
chain: MEEKSKELKKKLEEAKKIAKEDPEKGAELAAEAAKEAAEAGDFGSAGEAIVLIAKMGTPKASRELAEASRYLIAAIRAA
B6: design_615_ab801fab-270b-4f6a-b2b5-83c165df418c_2496_dldesign_0_cycle1_af2pred (protein)
chain: GEKEELIKKAEEKAAKAKEYEAKAKAAAADPAKAVEYYNKALYLYLEAAKLASKADPELAKKYSDEANKVAKKAIEAAKAA
B7: design_615_ab801fab-270b-4f6a-b2b5-83c165df418c_1187_dldesign_0_cycle1_af2pred (protein)
chain: AAAEEVARRGASALAAGQNLIEMAKAASPEAAAVATAALAQAKALLAQGTPEAAEQAQQVINDAMAQVSKIMIAAA
B8: design_615_ab801fab-270b-4f6a-b2b5-83c165df418c_776_dldesign_0_cycle1_af2pred (protein)
chain: MEEAEEAYREAEEIKRETKAKAEAGTLTAQEAMEALARLEELREKLRELAEEEGEEAEEYYREVNEYAVEVSRIANAVFAAERAA
B9: design_615_ab801fab-270b-4f6a-b2b5-83c165df418c_806_dldesign_0_cycle1_af2pred (protein)
chain: AAQAQAIEQLEKLIETAKELAKERPEEKEEILGKAHETAGQVLTLIAKGLQDPATAEQALKLAQAKLKEMEKKLKEAKA
B10: design_616_e8336982-fa4d-4d7c-b06f-9007953e1994_74_dldesign_0_cycle1_af2pred (protein)
chain: EKEAQEKREKAKKLIEEIKKLAKEVAANPAISGMLNQLAKAAETAAANSSPEQGLKNAEKWLEIGKEAAKTAAA
B11: design_615_ab801fab-270b-4f6a-b2b5-83c165df418c_2322_dldesign_0_cycle1_af2pred (protein)
chain: AQAEVKAKAEKLIEELIKASSEVVAAAAKAGDGESAVEANKAASEAIKKIKAAAKAGDLEAAKKAAEEGMKKLKELKAKVEAK
B12: design_615_ab801fab-270b-4f6a-b2b5-83c165df418c_863_dldesign_0_cycle1_af2pred (protein)
chain: AQAAEAALRTAEAVVRRAEEAIARGASPEELRALAKLAEVVAESLLAVAKTASPEQAKRLEEAAERARRAAEEARRAAERLEREAA
B13: design_615_ab801fab-270b-4f6a-b2b5-83c165df418c_2173_dldesign_0_cycle1_af2pred (protein)
chain: LTPEEKQKLIEEGTELRNKGAALANQAMLAAAAGDKATAKELMAKAKEYFDKAIELYEKAGDEKKAESVKKLKDTLTSAFEAQLAA
B14: design_616_e8336982-fa4d-4d7c-b06f-9007953e1994_361_dldesign_0_cycle1_af2pred (protein)
chain: AAAQAKALAAQAKAAIESGSLSPGEVARLAVKAGAYAMAAANADPSIAAEMQALAQDLFAKVDEYIAKVAA
B15: design_615_ab801fab-270b-4f6a-b2b5-83c165df418c_706_dldesign_0_cycle1_af2pred (protein)
chain: ASAARMAEIQAKGEEVAEKAKEKYKELLERLPDPEEALAEARAYLREVGAQYSGAVLGYALSLFESWAEEEL
B16: design_615_ab801fab-270b-4f6a-b2b5-83c165df418c_2413_dldesign_0_cycle1_af2pred (protein)
chain: AAAALAAEALALREKGVAAAKAGRYALARNYFLQALITAGASPATIQAVVRALAAGAADPSTAPAAVAHADATVTAAAAAVAAA
B17: design_615_ab801fab-270b-4f6a-b2b5-83c165df418c_1773_dldesign_0_cycle1_af2pred (protein)
chain: SETAEEARRAVERLKEAAKKLAKAGTPEHAGYAEGLVTTTTALVERLLAAGREEEALRAARRALERAERLLKKALA
B18: design_615_ab801fab-270b-4f6a-b2b5-83c165df418c_1763_dldesign_0_cycle1_af2pred (protein)
chain: EELVERLRLMRDVVAAALAAAGLDADAFAALLEAAAAAAREDPARAVELLARVAERAEELAAKASPLQRGVLRFAVTVARGAAAALA
B19: design_615_ab801fab-270b-4f6a-b2b5-83c165df418c_2088_dldesign_0_cycle1_af2pred (protein)
chain: DTERKLALLQEAIVKLTEALAAYNTDPATGRALAREAAELLKEAGLEEAAELARKAAEDPENGFEYARRALGLVTKAYIELSR
B20: design_615_ab801fab-270b-4f6a-b2b5-83c165df418c_1881_dldesign_0_cycle1_af2pred (protein)
chain: ALAAELAREALRAEAERIAAAKLAEAKAGTPETAQAQAAYLVSLAEEHPETAGIYLGAAAQIHAVLIAKTA
B21: design_615_ab801fab-270b-4f6a-b2b5-83c165df418c_1266_dldesign_0_cycle1_af2pred (protein)
chain: AAALEEAKAQLKKLAEELLEKSKEAAKLGSDAAIAVTSKYVAKGSALLVQYPEVSSEPLVEAVKEASKLIKEA
B22: design_615_ab801fab-270b-4f6a-b2b5-83c165df418c_921_dldesign_0_cycle1_af2pred (protein)
chain: SAALKAALAALDAAEKAAEAADPEVAAIVRATREAVKKAPDEVAAKAAQMATAIESLAKAGFVASARATARNLLAYVSAAVAAAE
B23: design_615_ab801fab-270b-4f6a-b2b5-83c165df418c_1027_dldesign_0_cycle1_af2pred (protein)
chain: KEALEKAKKEAEKILKEAAEKVSPEVAKYVEEAAKQPTIEEMIHKVLLAAAKAGQVNLEDGKILLEAAEKIAAIYKKAKEE
B24: design_615_ab801fab-270b-4f6a-b2b5-83c165df418c_1179_dldesign_0_cycle1_af2pred (protein)
chain: SPTEIAGKAVREIQELTEQAIANPETAEQLAAEAKKVAEEAGKKTGEGLAQLLKNVAAQREKEVQAALAA
B25: design_615_ab801fab-270b-4f6a-b2b5-83c165df418c_1665_dldesign_0_cycle1_af2pred (protein)
chain: MEEEKEKEKYIKELKKAAEEAIKTAKEAAKLDPKAGGALLKYVEASGKQALENAEKGDLETAKNQLEFMKQVLEIAKGTLAALKAA
B26: design_615_ab801fab-270b-4f6a-b2b5-83c165df418c_1262_dldesign_0_cycle1_af2pred (protein)
chain: KEAAEKAAEKKAEEIKKIAEIAGGAVSPEDAAKIKKEAEEKIEELKKFAKESTPEEAEKYGQELVLEFSQSATKVMVAAAKAA
B27: design_616_e8336982-fa4d-4d7c-b06f-9007953e1994_328_dldesign_0_cycle1_af2pred (protein)
chain: NANLQAAKVALASAEATLKHADAGVAAGTISPESAKKLYELAATLAKDAAEYAKKAGDAELAKKAEELAKEAKAKAEEMAAKAAA
B28: design_615_ab801fab-270b-4f6a-b2b5-83c165df418c_1854_dldesign_0_cycle1_af2pred (protein)
chain: LRERAESNLAFAQTALEAAKQAKAAGAPQSLVQGLANIAERAAQLAIEEAAKDPALAPLAEEAKKVAEEAKKVAA
B29: design_616_e8336982-fa4d-4d7c-b06f-9007953e1994_177_dldesign_0_cycle1_af2pred (protein)
chain: AGQATYNAAKAMAKSAAAMYLAGKYEDAEKVYQVAVDLAQSLIADPASKAQGEKALAYAKETYAKAKAEAEKKAA
B30: design_616_e8336982-fa4d-4d7c-b06f-9007953e1994_26_dldesign_0_cycle1_af2pred (protein)
chain: SLEEAAAQAQALVDQATALGAQDYASASQGIALLAEAAKLVEEAGLPPETAAAIMAAINAALATVSKNAAAFVAA
B31: design_615_ab801fab-270b-4f6a-b2b5-83c165df418c_2473_dldesign_0_cycle1_af2pred (protein)
chain: SPEALTAAVRAEGDALLAEAEATAAADPEAGKAAYEAAIRRLLGLAARLLQESPAAAQAALDRAVELAAKLEEL
B32: design_615_ab801fab-270b-4f6a-b2b5-83c165df418c_2427_dldesign_0_cycle1_af2pred (protein)
chain: AMEAAKAAAKAAAAAAAAAGLTDLAAEIAAAAKEAEETGIEGANRLMGLAARYAVQHPALNAAMSALIEAAGAYIAEAA
B33: design_615_ab801fab-270b-4f6a-b2b5-83c165df418c_2495_dldesign_0_cycle1_af2pred (protein)
chain: GEAEAKFAEALALLDRAEELAKGGDAAQLAEASALLTQAIELATQVSPEKRAEISRRAAEISKRLLAQLAA
B34: design_615_ab801fab-270b-4f6a-b2b5-83c165df418c_1933_dldesign_0_cycle1_af2pred (protein)
chain: ALQGALRSAAALLRNAAESEDPESREKLLDVAADLAAYAATLDPAAGAALAAAVEEARREGPEGARRAAELAAALAAA
B35: design_615_ab801fab-270b-4f6a-b2b5-83c165df418c_2317_dldesign_0_cycle1_af2pred (protein)
chain: GAARMAAAGAQAAALAAELPAAVDPMLEGILNPETREAHEAEARAIARALDPENAEELWARVLRAAMGLLLAQGLARA
B36: design_615_ab801fab-270b-4f6a-b2b5-83c165df418c_1174_dldesign_0_cycle1_af2pred (protein)
chain: ADEEDLAAAKKRLEDTKKLVEINLTMANQGPLGAKAAIASLNTQIKVLEAAKKAATPAAQPELDKAIAIAKAALAEAKAKAAA
B37: design_615_ab801fab-270b-4f6a-b2b5-83c165df418c_1575_dldesign_0_cycle1_af2pred (protein)
chain: GEEEEKKKKEKFEEAAEKVNKGLALASQAALADPKYQPVLAKVVELAKEAEKLKKEGKAEEALKKAEEAYEVAKKALAAVKAA
B38: design_615_ab801fab-270b-4f6a-b2b5-83c165df418c_2359_dldesign_0_cycle1_af2pred (protein)
chain: MEEDVALLRDIARLGRESLERARAGTAAEAERALADFTAAADAAIARLAPGEGAALLAANMRARFAAEMRAVAAAKAA

Target: CD276, Q5ZPR3
Sequence (Q5ZPR3 whole entry): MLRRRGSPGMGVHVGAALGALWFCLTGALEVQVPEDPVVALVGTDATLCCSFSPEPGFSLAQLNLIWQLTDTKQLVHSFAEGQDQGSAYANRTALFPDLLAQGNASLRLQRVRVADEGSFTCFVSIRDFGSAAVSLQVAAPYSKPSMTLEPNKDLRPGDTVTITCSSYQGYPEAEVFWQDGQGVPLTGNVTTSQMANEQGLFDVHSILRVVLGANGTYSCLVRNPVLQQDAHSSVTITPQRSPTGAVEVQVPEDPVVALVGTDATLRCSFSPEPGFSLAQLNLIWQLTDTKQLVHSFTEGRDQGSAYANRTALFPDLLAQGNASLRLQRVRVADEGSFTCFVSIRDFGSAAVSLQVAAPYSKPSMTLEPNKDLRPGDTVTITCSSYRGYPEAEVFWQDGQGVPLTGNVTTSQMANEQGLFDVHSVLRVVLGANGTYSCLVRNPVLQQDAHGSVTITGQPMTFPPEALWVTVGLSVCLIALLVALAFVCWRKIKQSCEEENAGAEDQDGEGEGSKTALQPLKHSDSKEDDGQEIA

| Binder | binding in a display sort |
| --- | --- |
| B1 | not found |
| B2 | not found |
| B3 | not found |
| B4 | not found |
| B5 | not found |
| B6 | not found |
| B7 | not found |
| B8 | not found |
| B9 | not found |
| B10 | not found |
| B11 | not found |
| B12 | not found |
| B13 | not found |
| B14 | not found |
| B15 | not found |
| B16 | not found |
| B17 | not found |
| B18 | not found |
| B19 | not found |

| Binder | binding in a display sort |
| --- | --- |
| B20 | not found |
| B21 | not found |
| B22 | not found |
| B23 | not found |
| B24 | not found |
| B25 | not found |
| B26 | not found |
| B27 | not found |
| B28 | not found |
| B29 | not found |
| B30 | not found |
| B31 | not found |
| B32 | not found |
| B33 | not found |
| B34 | not found |
| B35 | not found |
| B36 | not found |
| B37 | not found |
| B38 | not found |
